Source: PubChem
TEAD-YAP inh = TEAD-YAP interaction inhibition; HEK-TIYL cells, TEAD-Gal4/YAP UAS-luciferase luminescence; inhibition, % at 9.12 µM; actives 1.4% (n = 640,000); in the data active = inhibition above about 32%;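 also: 0% = median of test compound wells and 100% = reference inhibitor wells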
FBW7 activator = activators of human E3 ligase FBW7. Q969H0. AlphaScreen FBW7–phospho-cyclin E peptide binding, activator screen. normalized activity (activation), % at 26.1 µM. actives 0.13% (n = 650,000). AID 1259310; in the data active = normalized activity above about 1.9%;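 also: purified mutant Fbw7 with reduced substrate affinity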
GPR151 activ = activates the human receptor GPR151; Q8TDV0; PathHunter beta-arrestin GPR151 cells, luminescence; activation, % at 11.2 µM; actives 1% (n = 650,000); in the data active = activation above about 4.9%;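 also: 0% = median of compound wells and 100% = cells with positive control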
MITF inh = inhibitors of human MITF; inhibition, % at 2.6 µM; AlphaScreen MITF homodimerization, bead proximity signal; O75030; actives 0.91% (n = 650,000); in the data active = inhibition above about 50%;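 also: 0% = vehicle wells with protein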
GPR151 conf act = human GPR151 activation, confirmation screen; 6,700 tested, under 10 active; AID 1508609; GPR151 PathHunter beta-arrestin cells, luminescence, 90 min; % of EA-reagent control over plate median; activation, % at 11.2 µM; shares compounds with GPR151 activ;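 active = mean percent activation across replicates above the confirmation screen cutoff of 4.91%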
GPR119 counter = counter-screen for GPR151 activators: effect on human GPR119; activation, % at 11.2 µM; AID 1508611; shares compounds with GPR151 activ; GPR119 PathHunter beta-arrestin cells, luminescence, 90 min; 0 = compound-well median, 100 = enzyme-acceptor control; actives 0.3% (n = 6,700);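 active = mean percent activation in the counterscreen above 29.09%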;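 also: counterscreen on off-target GPR119 to flag nonselective hits from the GPR151 activator screen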
Target sequence (Q8TDV5 whole entry, looked up): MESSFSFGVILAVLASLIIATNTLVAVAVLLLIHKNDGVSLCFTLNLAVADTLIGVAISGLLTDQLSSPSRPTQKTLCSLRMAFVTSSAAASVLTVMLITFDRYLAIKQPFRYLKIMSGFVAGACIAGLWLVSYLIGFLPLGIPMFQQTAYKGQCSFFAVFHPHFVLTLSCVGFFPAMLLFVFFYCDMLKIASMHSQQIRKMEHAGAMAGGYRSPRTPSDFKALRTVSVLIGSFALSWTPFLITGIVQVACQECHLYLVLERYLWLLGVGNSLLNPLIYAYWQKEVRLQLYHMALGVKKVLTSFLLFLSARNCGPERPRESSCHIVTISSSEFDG
An asterisk follows results filed as active; ! = not active in a repeat. This is a sample that favours compounds with a hit; in the whole collection about 3.5% have one here.

How did CCC(Nc1ncnc2ccccc12)C(=O)O (centres undefined) do in these assays?
TEAD-YAP inh: 6; FBW7 activator: 0; GPR151 activ: 0; MITF inh: -1

What do the screens show for `CN(CC(=O)NC1CCCC1)c1nnc(N2CCCC2=O)s1`?
TEAD-YAP inh: -1; FBW7 activator: 1; GPR151 activ: 6.1*; MITF inh: 3; GPR151 conf act: 0; GPR119 counter: 3

How did CCOc1cc(S(=O)(=O)NC2CC(C)(C)NC(C)(C)C2)c(C)cc1C do in these assays?
TEAD-YAP inh: -3; FBW7 activator: 0; GPR151 activ: -1; MITF inh: 8

What do the screens show for `Cc1csc(NC(=O)CSc2nc(C3CC3)nc3sc(C)c(C)c23)n1`?
TEAD-YAP inh: -17; FBW7 activator: 0; GPR151 activ: 6.3*; MITF inh: 9; GPR151 conf act: 1; GPR119 counter: 7

What do the screens show for `CCOC(=O)c1cc2occc2n1CC(=O)Nc1ccc(OC)cc1`?
TEAD-YAP inh: 2; FBW7 activator: 0; GPR151 activ: 5; MITF inh: 0

What do the screens show for `Cc1cccc(CCN=c2c([N+](=O)[O-])nn(-c3ccc(Cl)cc3)n2O)c1`?
TEAD-YAP inh: 6; FBW7 activator: -1; GPR151 activ: -1; MITF inh: 34

How did O=C(O)c1cc(C23CC4CC(CC(C4)C2)C3)ccc1O do in these assays?
TEAD-YAP inh: 6; FBW7 activator: 0; GPR151 activ: 14*; MITF inh: -10; GPR151 conf act: 0; GPR119 counter: -3

Results for COc1cccc(S(=O)(=O)Nc2ccc(Cl)c(C(F)(F)F)c2)c1 ?
TEAD-YAP inh: 1; FBW7 activator: 0; GPR151 activ: 7.1*; MITF inh: 3; GPR151 conf act: 1; GPR119 counter: -1

What do the screens show for `CN(CC1CCN(Cc2ccccc2)CC1)c1nncc(-c2ccccc2)n1`?
TEAD-YAP inh: -6; FBW7 activator: 1; GPR151 activ: 1; MITF inh: -13

Results for COC(=O)C1=C(C(=O)OC)[C@@H]2N(Cc3ccccc3)c3ccccc3[C@@]23C[C@@H](CO)N=C3N1 ?
FBW7 activator: 0; GPR151 activ: 6.8*; MITF inh: -6; GPR151 conf act: 0; GPR119 counter: -1

How did COc1ccc(C=O)cc1OC(=O)c1cccc2ccccc12 do in these assays?
TEAD-YAP inh: -1; FBW7 activator: 0; GPR151 activ: 10*; MITF inh: 11; GPR151 conf act: -1; GPR119 counter: -15

How did Cc1cnc(NCc2ccc3c(c2)OCO3)nc1NCCCN1CCCC1=O do in these assays?
TEAD-YAP inh: -5; FBW7 activator: 1; GPR151 activ: 5.6*; MITF inh: 6; GPR151 conf act: 1; GPR119 counter: 2

What do the screens show for `O=C(Nc1ccccc1)c1cc(S(=O)(=O)Nc2ccccc2)cs1`?
TEAD-YAP inh: 7; FBW7 activator: 0; GPR151 activ: 1; MITF inh: 10

Results for CC(=O)Nc1ccc(OCCn2c(C)c(C=C3C(=O)NC(=O)NC3=O)c3ccccc32)cc1 ?
TEAD-YAP inh: -8; FBW7 activator: 0; GPR151 activ: 6.4*; MITF inh: 6; GPR151 conf act: -1; GPR119 counter: -5

Results for Cn1c2c(c(=O)n(C)c1=O)C(c1ccccc1Cl)CC(=O)N2 (centres undefined) ?
TEAD-YAP inh: 5; FBW7 activator: 0; GPR151 activ: 8.6*; MITF inh: 10; GPR151 conf act: 0; GPR119 counter: 10

Results for COc1cccc(/C=N/NC(=O)C(C)Nc2ccc(C)cc2)c1O (centres undefined) ?
TEAD-YAP inh: 17; FBW7 activator: 0; GPR151 activ: 12*; MITF inh: 9; GPR151 conf act: 1; GPR119 counter: 1

Results for O=C(O)CN=C(NS(=O)(=O)c1ccccc1)c1ccccc1 ?
TEAD-YAP inh: 14; FBW7 activator: 0; GPR151 activ: 4.9*!; MITF inh: -2; GPR151 conf act: 0; GPR119 counter: 13

What do the screens show for `C=CCNC(=O)c1ccc(Cl)c(S(=O)(=O)N2CCOCC2)c1`?
TEAD-YAP inh: -4; FBW7 activator: 0; GPR151 activ: 0; MITF inh: 0

How did Cn1c(=O)c2c(ncn2CC(=O)N/N=C/c2cccc(F)c2)n(C)c1=O do in these assays?
TEAD-YAP inh: -4; FBW7 activator: 0; GPR151 activ: 5.6*; MITF inh: -2; GPR151 conf act: 0; GPR119 counter: -6

Results for CCCC(=O)N1CCc2cc(-c3csc(NC(=O)C(=O)OCC)n3)ccc21 ?
TEAD-YAP inh: 2; FBW7 activator: 0; GPR151 activ: 0; MITF inh: -1

How did COCC1CCCCN1C(=O)CC1(c2ccccc2)CC(=O)N(CCc2ccccn2)C1=O (centres undefined) do in these assays?
TEAD-YAP inh: -2; FBW7 activator: 1; GPR151 activ: 5.4*; MITF inh: 17; GPR151 conf act: 0; GPR119 counter: 8

What do the screens show for `CC(C)n1nnnc1C(c1ccccc1F)N1CCN(c2ccccc2)CC1` (centres undefined)?
TEAD-YAP inh: 2; FBW7 activator: 0; GPR151 activ: 6.0*; MITF inh: -1; GPR151 conf act: 0; GPR119 counter: 10

Results for Cc1ccc(-n2ncc3c(=O)n(Cc4cccnc4)cnc32)cc1 ?
TEAD-YAP inh: -14; FBW7 activator: 0; GPR151 activ: 6.6*; MITF inh: 15; GPR151 conf act: 0; GPR119 counter: 0

How did Cc1ccc2nsnc2c1NC(=O)c1cccc(OCc2ccccc2)c1 do in these assays?
TEAD-YAP inh: 1; FBW7 activator: 0; GPR151 activ: 3; MITF inh: 0

Results for COCCN1C(=O)C(O)=C(C(=O)c2ccc(C)o2)C1c1ccc(C(C)(C)C)cc1 (centres undefined) ?
TEAD-YAP inh: 7; FBW7 activator: 0; GPR151 activ: 7.5*; MITF inh: -1; GPR151 conf act: 0; GPR119 counter: -2

What do the screens show for `COc1ccccc1C(=O)NC1(C(F)(F)F)NC(=O)N(c2ccc(C)c(C)c2)C1=O` (centres undefined)?
TEAD-YAP inh: -5; FBW7 activator: 1; GPR151 activ: 7.3*; MITF inh: -1; GPR151 conf act: 0; GPR119 counter: -7

What do the screens show for `C=CCOc1ccc(/C=C2\C(=O)NC(=O)N(C)C2=O)cc1Br`?
TEAD-YAP inh: 4; FBW7 activator: 0; GPR151 activ: 5.7*; MITF inh: 14; GPR151 conf act: 1; GPR119 counter: 8

How did COc1ccc(S(=O)(=O)Nc2ccc(F)c(Cl)c2)cc1Br do in these assays?
TEAD-YAP inh: -6; FBW7 activator: 0; GPR151 activ: 1; MITF inh: -2

Results for Cc1ccc(-n2c(=S)sc3c(=O)n(-c4ccc(F)cc4)c(SCC#N)nc32)c(C)c1 ?
TEAD-YAP inh: 2; FBW7 activator: 0; GPR151 activ: 6.3*; MITF inh: -11; GPR151 conf act: 1; GPR119 counter: 7

What do the screens show for `Cc1nc2c(C(=O)NCc3ccccc3Cl)cnn2c(C)c1Cc1cccc(Cl)c1`?
TEAD-YAP inh: 2; FBW7 activator: 0; GPR151 activ: 5.3*; MITF inh: -1; GPR151 conf act: -1; GPR119 counter: -3
